# Compound activity from PubChem.
# The list is not random: actives were taken first. Their share in the collection is about 2.3%.
# Mcl1 Bid PPI = Mcl-1/Bid binding inhibitors, primary screen, biochemical, TR-FRET, 1536-well; Induced myeloid leukemia cell differentiation protein Mcl-1 (Homo sapiens), Q07820; TR-FRET Mcl-1/Bid-Dy647 peptide binding; inhibition, % at 21.7 µM; 0.97% of 220,000 active;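 active means compounds that cut the binding signal by more than half at the single screening dose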;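 further: His-tagged Mcl-1 with europium anti-His antibody binding Bid BH3 peptide; 0% = Mcl-1 plus peptide wells and 100% = peptide-only wells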
# GLD-1 RNA inh = GLD-1/TGE RNA complex disruptors, primary screen, biochemical, fluorescence polarization; Female germline-specific tumor suppressor gld-1 (Caenorhabditis elegans), Q17339; purified GLD-1 + fluorescein TGE RNA; inhibition, % at 5.96 µM; 0.44% of 320,000 active;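 active means percent inhibition above a per-plate cutoff, the plate mean of test compounds plus 3 SD, cut at about 30% in these data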;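 further: 0% = DMSO wells with GLD-1 and probe and 100% = wells lacking GLD-1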
# Target sequence (Q17339 whole entry, looked up): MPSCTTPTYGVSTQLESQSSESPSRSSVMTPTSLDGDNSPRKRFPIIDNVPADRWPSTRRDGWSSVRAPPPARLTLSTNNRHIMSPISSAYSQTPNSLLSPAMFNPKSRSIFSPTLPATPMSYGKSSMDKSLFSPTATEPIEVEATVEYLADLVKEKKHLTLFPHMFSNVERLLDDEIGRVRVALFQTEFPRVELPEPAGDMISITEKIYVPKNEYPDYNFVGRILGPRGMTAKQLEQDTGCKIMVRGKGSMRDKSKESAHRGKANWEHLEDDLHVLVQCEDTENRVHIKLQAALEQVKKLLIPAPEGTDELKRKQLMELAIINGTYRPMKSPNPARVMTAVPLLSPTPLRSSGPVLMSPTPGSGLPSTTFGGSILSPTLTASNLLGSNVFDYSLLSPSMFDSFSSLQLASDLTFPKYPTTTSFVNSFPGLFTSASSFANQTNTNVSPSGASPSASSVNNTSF
# Bcl-xL primary = inhibitors of human Bcl-xL, primary screen, biochemical, fluorescence polarization, HTS; GST-Bcl-xL / FITC-Bim BH3 peptide fluorescence polarization; 0.7% of 320,000 active; AID 2129, 2009; inhibition, % at 10.9 µM;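 active means inhibition above the mean of all tested compounds plus 3 SD, cutoff set per campaign, cut at about 30% in these data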;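 further: 0% = DMSO wells and 100% = unlabeled Bim-BH3 peptide competitor; inhibitors lower millipolarization by displacing the labeled peptide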
# Mcl-1 Bim block = inhibitors of Bim peptide binding to Mcl-1, primary screen, biochemical, bead-based flow cytometry, multiplex | AID 1009, 2008 | inhibition, % at 10 µM | 0.1% of 190,000 active | Bim peptide-Mcl-1 binding; in the data active means inhibition above about 40%;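 further: 0% = no compound tracer wells and 100% = peptide blocker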
# MCL1-BIM inh = inhibitors of MCL1 binding to BIM-BH3, primary screen, biochemical, fluorescence polarization. 0.68% of 320,000 active. inhibition, % at 10.9 µM. AID 2057, 2009. GST-MCL1 / FITC-Bim-BH3 fluorescence polarization. Induced myeloid leukemia cell differentiation protein Mcl-1 (Homo sapiens), Q07820;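 active means inhibition above the mean inhibition of all tested compounds plus 3 SD, set per campaign, cut at about 40% in these data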;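 further: 0% = DMSO wells and 100% = unlabeled Bim-BH3 peptide control; higher means more loss of mP so more displacement of Bim peptide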
# Mcl1 Noxa PPI = Mcl-1/Noxa binding inhibitors, primary screen, biochemical, TR-FRET, 1536-well | Induced myeloid leukemia cell differentiation protein Mcl-1 (Homo sapiens), Q07820 | AID 1022, 2008 | 1.5% of 220,000 active | TR-FRET Mcl-1/Noxa peptide binding, 2 h | inhibition, % at 21.7 µM;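 active means compounds that cut the protein-peptide binding signal by more than 50% relative to plate controls in a single-dose test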;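 further: His-tagged Mcl-1 with rhodamine Noxa BH3 peptide and terbium anti-His antibody; 0% = Mcl-1 plus Noxa peptide wells and 100% = peptide-only wells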
# The depositor's hits bear a star; / = not tested or not shown.
SMILES,Mcl1 Bid PPI,GLD-1 RNA inh,Bcl-xL primary,Mcl-1 Bim block,MCL1-BIM inh,Mcl1 Noxa PPI
O=C(NC(=S)N1CCCCCC1)c1ccccc1Cl,-24,-2,6,0,4,7
CC(C(=O)Nc1ccc(N2CCOCC2)cc1)N1C(=O)NC(C)(C)C1=O (stereo unspecified),/,-1,-1,/,2,/
CC(C)C(=O)NNS(=O)(=O)c1ccccc1,-16,0,6,0,9,3
O=C(c1ccc2ccccc2n1)N(CCO)Cc1ccccc1,/,-5,-1,/,2,/
NS(=O)(=O)c1cccc(NC(=O)COC(=O)CSCc2ccccc2)c1,/,2,/,/,/,/
O=C(Nc1cccc(S(=O)(=O)NC2=NCCCCC2)c1)c1cc(-c2ccccc2)nc2ccccc12,4,5,7,3,8,-16
O=c1nc(Nc2ccccc2)sc2ccc([N+](=O)[O-])cc12,2,3,5,-11,5,54*
O=C1S/C(=C\C=C\c2ccco2)C(=O)N1c1ccc(O)cc1,-17,6,6,-3,13,56*
Cc1cc(C)c(S(=O)(=O)NCc2cn3c(C)csc3n2)c(C)c1,-143,-4,11,-4,8,-54
Cc1ccc(-c2nc3c(c(=O)[nH]c(=O)n3Cc3ccccc3)n2C)s1,65*,-4,0,/,-4,15
CC1(OC(=O)C2CCCC2)C(=O)C=C2C=C3CCCN3C=C2C1=O (stereo unspecified),/,14,18,/,29,/
O=C1NC(c2ccc(-c3ccccc3[N+](=O)[O-])o2)C(C(=O)c2ccc(F)cc2)C(O)(C(F)(F)F)N1 (stereo unspecified),-3,0,1,-2,0,55*
Cc1ccc(NC(=S)Nc2cccc(-c3n[nH]c(=S)o3)c2)cc1,-18,8,-7,/,0,59*
CCCCN1C(=O)N(C)C2C1N(C)C(=O)N2CCCC (stereo unspecified),2,6,6,/,6,63*
Cc1cccc(C(=O)N2CCC(c3nc(-c4ccc(S(=O)(=O)N5CCOCC5)cc4)no3)CC2)c1,/,3,4,47*,2,/
Cc1ccc(/C=C(\CCC(=O)O)c2nc3ccccc3s2)cc1[N+](=O)[O-],4,0,3,-4,1,27
Cc1ccc(-c2nc3c(c(=O)[nH]c(=O)n3Cc3ccccc3)n2C)o1,38,/,/,0,/,97*
O=C(OCc1cccc(F)c1)c1ccc2c(=O)n3c(nc2c1)CCC3,61*,-1,-20,/,-15,-3
O=C(/C=C/c1ccc(N2CCC(c3ccccc3)=N2)cc1)c1ccccc1,-14,-84,34*,/,-50,13
CCc1nn(CC(=O)NCCCN(C)Cc2ccccc2)c(=O)c2cc3sc(C)cc3n12,/,-7,3,/,-4,/
CC(C)CC1=NN(C(=O)c2ccco2)C(O)(C(F)(F)F)C1 (stereo unspecified),-10,6,6,-1,8,-7
O=C(NCc1ccc(F)cc1)C1CCCN1C(=O)NCc1ccccc1 (stereo unspecified),2,4,1,1,0,52*
Clc1cccc(/C=N/Nc2nc(Cl)nc3ccccc23)c1,-32,-1,5,0,7,87*
CN(CC1COc2ccccc2O1)C(=O)CSc1ncccn1 (stereo unspecified),/,-1,/,/,/,/
CN(C)C(=O)CS(=O)(=O)c1ccc(Cl)cc1,66*,4,2,/,-4,44
SMILES,Mcl1 Bid PPI,GLD-1 RNA inh,Bcl-xL primary,Mcl-1 Bim block,MCL1-BIM inh,Mcl1 Noxa PPI
COCCCC1CCN(C(=O)c2cc(COc3ccc(C)nc3)on2)CC1,/,0,-2,/,0,/
Cc1ccc(-c2nnc(N3CC(C)OC(C)C3)c3ccccc23)cc1 (stereo unspecified),91*,-5,-2,-3,-1,3
CCOC(=O)Cc1csc(NC(=O)c2csc(C)c2)n1,-17,7,3,-5,8,8
Nc1ccc(Nc2ccccc2)c(Cl)c1,-102,8,4,-2,16,20
NNc1nc(-c2ccccc2)cs1,83*,-2,10,-7,5,4
CCCOc1ccc(C(=O)Nc2ccc(N(C)C)cc2)cc1,-27,-4,-5,4,7,81*
Cc1ccc(CNC(=O)C2CN(S(C)(=O)=O)c3cc(Cl)ccc3O2)cc1 (stereo unspecified),-27,3,0,2,-5,7
COc1ccccc1OCCOc1ccc(/C=C2/C(=N)N3OC(C)=CC3=NC2=O)cc1OC,84*,2,1,0,-7,-22
COc1ccc(/C=N/Nc2nc(-c3cccnc3)nc3ccccc23)c(OC)c1,54*,-110,3,/,-4,35
CN1CCN(S(=O)(=O)c2ccc(NC(=S)NC(=O)c3ccc(Cl)cc3)cc2)CC1,2,/,/,-7,/,84*
Cc1cccc(-c2nc(S(=O)(=O)c3ccc(F)cc3)c(NCCCN3CCOCC3)o2)c1,/,-4,5,/,8,/
CCCCC1=CC2=C(c3ccco3)C(=O)C(C)(OC(=O)c3ccc(OC)cc3)C(=O)C2=CN1Cc1ccco1 (stereo unspecified),-94,22,25,/,31,37
CC(=O)c1ccc(Oc2ccc(C(C)=O)cc2)cc1,99*,5,-4,-4,4,-5
CC1=CC(C#N)(C#N)C(C#N)(C#N)C(c2ccccc2)N1 (stereo unspecified),-27,119*,145*,-2,151*,19
CCN(CC)S(=O)(=O)c1cccc(C(=O)N/N=C2\CC(=O)CC(C)(C)C2)c1,-20,53*,15,-2,19,-9
O=C(O)c1cccc(OS(=O)(=O)c2cc(Br)ccc2Br)c1,/,1,2,/,6,/
Cc1cc(C)c2nc(NNC(=O)c3cc(=O)c4ccccc4o3)sc2c1,-44,-1,2,2,-1,65*
CN(C)c1ccc2nc3ccc(=[N+](C)C)cc-3sc2c1,-111,8,5,5,18,58*
Cc1ccc(/C=C2\Oc3c(ccc(O)c3CN3CCN(C)CC3)C2=O)cc1,0,4,46*,0,42*,-13
COc1ccc2nc(NC(=O)c3cccc(-c4cc5ccccc5oc4=O)c3)sc2c1,87*,6,-9,-2,-14,54*
COc1ccccc1Nc1nc(-c2cccc(N3C(=O)c4ccccc4C3=O)c2)cs1,-38,3,3,-2,-3,20
C/C=C(/C)C(=O)O[C@@H]1Cc2c(ccc3ccc(=O)oc23)OC1(C)C,/,2,/,/,/,/
COc1ccc(CNC(=O)C2CCC(=O)N(CCCN3CCCC3=O)C2)cc1 (stereo unspecified),/,2,0,/,-13,/
COc1ccc(C(=O)NNC(=O)CN2CCC(n3nnc4cc(C(F)(F)F)ccc43)CC2)cc1,0,2,4,-2,5,52*
O=C(O)C1CN(c2ncccc2[N+](=O)[O-])C1,-13,9,1,1,-2,7
